{"source": "PubChem BioAssay (NCATS)", "note": "Inconclusive results are not listed. Calls of active or inactive are those of the source. Calls follow the shape of the dose curve; as a rule, active = well fitted curve in the direction sought with a large enough effect; inconclusive = small, poorly fitted or top-dose-only effect, or another doubt; inactive = no such curve, though single readings can be large; an effect the other way counts as inactive or inconclusive. Potency is read from the fitted curve at half-maximal effect.", "data": [{"experiment": "High Content Imaging Cell-Based qHTS for Inhibitors of the mTORC1 Signaling Pathway in MEF Cells (AID 2667);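 as to activity change, negative = inhibition: Tsc2-/- p53-/- MEFs stably re-expressing wild-type Tsc2 exposed 24 h; plate controls were DMSO wells for no effect and rapamycin control wells for full effect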", "settings": "series mostly up to 38.3 µM; activity change, negative = inhibition: at the top concentration", "summary_of_the_method": "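WT MEFs (Tsc2-/-, p53-/- re-expressing Tsc2), in DMEM + 10% FBS, were treated with compound for 24 h at 37 C. Cells were then fixed and stained for phospho-rpS6 Ser235/236 with propidium iodide as cell count. Values are % positive cells, with thresholds set against rapamycin-treated cells.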", "values": [{"smiles": "CCCCCCCC/C=C\\CCCCCCCC(=O)NCCc1ccc(O)c(O)c1", "Potency": "5.21 µM (active)"}, {"smiles": "COc1ccc(NC(=O)c2ccc(-c3ccc(-c4noc(C)n4)cc3C)cc2)cc1N1CCN(C)CC1", "Potency": "5.85 µM (active)"}, {"smiles": "CC(C)NC[C@H](O)COc1ccc(CC(N)=O)cc1", "activity change, negative = inhibition": "-100% (inactive)"}, {"smiles": "COC(=O)[C@H](NC(=O)c1cc(-c2ccccc2)nc2ccccc12)c1ccccc1", "activity change, negative = inhibition": "-100% (inactive)"}, {"smiles": "COc1cc(/C=C(\\C#N)C(=O)Nc2nnc(C(F)(F)F)s2)ccc1OCc1ccc(C(F)(F)F)cc1C(F)(F)F", "activity change, negative = inhibition": "-100% (inactive)"}, {"smiles": "Cc1cccc(C2CN(C)CCc3c2cc(O)c(O)c3Cl)c1", "note": "(stereo not given)", "activity change, negative = inhibition": "-100% (inactive)"}, {"smiles": "CN(C)CCCc1cc(C(=O)Nc2ccc(-c3ccncc3)cc2)ccc1O", "activity change, negative = inhibition": "-100% (inactive)"}, {"smiles": "CCCCCCC/C=C\\CCCCCCCCC(=O)O", "activity change, negative = inhibition": "-100% (inactive)"}, {"smiles": "N#Cc1cc([N+](=O)[O-])c2sc(C(N)=O)[n+]([O-])c2c1", "activity change, negative = inhibition": "-100% (inactive)"}, {"smiles": "C=C1C[C@@]23CC[C@H]4[C@@](C)(CCC[C@@]4(C)C(=O)OC4OC(CO)C(O)C(O)C4O)[C@@H]2CC[C@]1(OC1OC(CO)C(O)C(O)C1OC1OC(CO)C(O)C(O)C1O)C3", "note": "(stereo not given in full)", "activity change, negative = inhibition": "-100% (inactive)"}, {"smiles": "c1ccc2c(c1)CCC[C@H]2Nc1nc2ccccc2[nH]1", "activity change, negative = inhibition": "-100% (inactive)"}, {"smiles": "CN(C)S(=O)(=O)c1ccc2c(c1)/C(=C/c1cc3c([nH]1)CCCC3)C(=O)N2", "activity change, negative = inhibition": "-100% (inactive)"}, {"smiles": "COc1cc(/C=C(\\C#N)C(=O)c2ccc(O)c(O)c2)cc(I)c1O", "activity change, negative = inhibition": "-100% (inactive)"}, {"smiles": "O=C1Cc2c([nH]c3ccc(Br)cc23)-c2ccccc2N1", "activity change, negative = inhibition": "-100% (inactive)"}, {"smiles": "CCCC[C@@]1(C2CCCC2)Cc2cc(OCC(=O)O)c(Cl)c(Cl)c2C1=O", "activity change, negative = inhibition": "-100% (inactive)"}, {"smiles": "COc1ccc(C(=O)NCc2cccnc2)cc1C(=O)NCc1cccnc1", "activity change, negative = inhibition": "-100% (inactive)"}, {"smiles": "c1ccc(CN2CCC3(CCCc4ccccc43)CC2)cc1", "activity change, negative = inhibition": "-100% (inactive)"}, {"smiles": "O=C(N[C@@H](Cc1ccccc1)C(=O)CCl)OCc1ccccc1", "Potency": "5.21 µM (active)"}, {"smiles": "CC(C)NCC(O)COc1ccc(CC(N)=O)cc1", "note": "(stereo not given)", "activity change, negative = inhibition": "-100% (inactive)"}, {"smiles": "CC(C)(C)NCC(O)COc1cccc2[nH]c(=O)[nH]c12", "note": "(stereo not given)", "activity change, negative = inhibition": "-100% (inactive)"}, {"smiles": "CC(C)(C)c1ccc(/C=C/C(=O)Nc2ccc3c(c2)OCCO3)cc1", "activity change, negative = inhibition": "-100% (inactive)"}, {"smiles": "CN(CC[C@@H](Oc1ccc(C(F)(F)F)cc1)c1ccccc1)CC(=O)O", "activity change, negative = inhibition": "-100% (inactive)"}, {"smiles": "CC[n+]1c(/C=C/C=C2/N(C)c3ccccc3C2(C)C)sc2ccccc21", "Potency": "0.0521 µM (active)"}, {"smiles": "Nc1ccc(-c2nc3ccc(-c4nc5ccc(N)cc5[nH]4)cc3[nH]2)cc1", "activity change, negative = inhibition": "-100% (inactive)"}]}, {"experiment": "Cytometry Cell-Based qHTS for Inhibitors of the mTORC1 Signaling Pathway in MEF cells (AID 2668);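 as to activity change, negative = inhibition: Tsc2-/- p53-/- mouse embryonic fibroblasts stably re-expressing wild-type Tsc2; percent cells positive for phospho-rpS6 Ser235/236 relative to propidium iodide stain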", "settings": "mTORC1 pathway readout; series mostly up to 38.3 µM; activity change, negative = inhibition: at the top concentration", "summary_of_the_method": "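Phospho-rpS6 (Ser235/236) immunofluorescence over PI signal, scored as % positive cells using thresholds from 7.5 nM rapamycin and DMSO wells, after 24 h compound exposure of WT-Tsc2-rescued Tsc2-/-, p53-/- MEFs. PI cell count recorded for viability.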", "values": [{"smiles": "CCCCCCCC/C=C\\CCCCCCCC(=O)NCCc1ccc(O)c(O)c1", "Potency": "3.69 µM (active)"}, {"smiles": "COc1ccc(NC(=O)c2ccc(-c3ccc(-c4noc(C)n4)cc3C)cc2)cc1N1CCN(C)CC1", "Potency": "5.85 µM (active)"}, {"smiles": "CCCC(=O)NCCc1c2n(c3ccc(OC)cc13)CCCc1ccccc1-2", "activity change, negative = inhibition": "-13.6% (inactive)"}, {"smiles": "CC(C)NC[C@H](O)COc1ccc(CC(N)=O)cc1", "activity change, negative = inhibition": "-13.6% (inactive)"}, {"smiles": "COC(=O)[C@H](NC(=O)c1cc(-c2ccccc2)nc2ccccc12)c1ccccc1", "activity change, negative = inhibition": "-0.856% (inactive)"}, {"smiles": "NC(N)=NC(N)=Nc1ccccc1", "activity change, negative = inhibition": "-0.351% (inactive)"}, {"smiles": "COc1cc(/C=C(\\C#N)C(=O)Nc2nnc(C(F)(F)F)s2)ccc1OCc1ccc(C(F)(F)F)cc1C(F)(F)F", "activity change, negative = inhibition": "-1.23% (inactive)"}, {"smiles": "C=C(C)C1CC=C(C(=O)O)CC1", "note": "(stereo not given)", "activity change, negative = inhibition": "7.21% (inactive)"}, {"smiles": "N[C@@H](Cc1ccc(F)cc1)C(=O)O", "activity change, negative = inhibition": "10% (inactive)"}, {"smiles": "CCCCCCC/C=C\\CCCCCCCCC(=O)O", "activity change, negative = inhibition": "-0.995% (inactive)"}, {"smiles": "CCc1ccc2c(-c3cccc(Cl)c3)nc(=O)n(CC)c2n1", "activity change, negative = inhibition": "-2.16% (inactive)"}, {"smiles": "c1ccc2c(c1)CCC[C@H]2Nc1nc2ccccc2[nH]1", "activity change, negative = inhibition": "-17.3% (inactive)"}, {"smiles": "CNCCc1cnc(CCC(c2ccccc2)c2ccccc2)[nH]1", "Potency": "11.7 µM (active)"}, {"smiles": "COc1cc(/C=C(\\C#N)C(=O)c2ccc(O)c(O)c2)cc(I)c1O", "activity change, negative = inhibition": "-2.1% (inactive)"}, {"smiles": "CCCC[C@@]1(C2CCCC2)Cc2cc(OCC(=O)O)c(Cl)c(Cl)c2C1=O", "activity change, negative = inhibition": "-0.623% (inactive)"}, {"smiles": "COc1ccc(C(=O)NCc2cccnc2)cc1C(=O)NCc1cccnc1", "activity change, negative = inhibition": "5.94% (inactive)"}, {"smiles": "CC(C)NCC(O)COc1ccc(CC(N)=O)cc1", "note": "(stereo not given)", "activity change, negative = inhibition": "-2.67% (inactive)"}, {"smiles": "CN(CC[C@@H](Oc1ccc(C(F)(F)F)cc1)c1ccccc1)CC(=O)O", "activity change, negative = inhibition": "12% (inactive)"}, {"smiles": "CC[n+]1c(/C=C/C=C2/N(C)c3ccccc3C2(C)C)sc2ccccc21", "Potency": "0.0826 µM (active)"}, {"smiles": "Nc1ccc(-c2nc3ccc(-c4nc5ccc(N)cc5[nH]4)cc3[nH]2)cc1", "activity change, negative = inhibition": "-4.78% (inactive)"}]}, {"experiment": "Validation screen for small molecules that induce DNA re-replication in MCF 10A normal breast cells (AID 463097); also: nearly all actives have a fitted effect of over 60% in size; as to re-replication induction: 0% is about no effect", "settings": "MCF 10A cells, DNA re-replication phenotype imaging; series mostly up to 46.1 µM; re-replication induction: at the top concentration", "summary_of_the_method": "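Read-out is Hoechst total nuclear intensity by fluorescence scanning imager, flagging increased high-DNA-content nuclei. Compounds were incubated with MCF 10A cells for 48 hr (37 C, 5% CO2) before 40 min staining.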", "values": [{"smiles": "COc1ccc(NC(=O)c2ccc(-c3ccc(-c4noc(C)n4)cc3C)cc2)cc1N1CCN(C)CC1", "Potency": "12.6 µM (active)"}, {"smiles": "CC(C)NC[C@H](O)COc1ccc(CC(N)=O)cc1", "Potency": "inactive"}, {"smiles": "COC(=O)[C@H](NC(=O)c1cc(-c2ccccc2)nc2ccccc12)c1ccccc1", "re-replication induction": "0.16% (inactive)"}, {"smiles": "CC(C)(C)c1cc(/C=C(\\C#N)C(N)=S)cc(C(C)(C)C)c1O", "Potency": "3.16 µM (active)"}, {"smiles": "Cc1cccc(C2CN(C)CCc3c2cc(O)c(O)c3Cl)c1", "note": "(stereo not given)", "re-replication induction": "0.365% (inactive)"}, {"smiles": "N[C@@H](Cc1ccc(F)cc1)C(=O)O", "re-replication induction": "-4.1% (inactive)"}, {"smiles": "CCC1(O)CC2CN(CCc3c([nH]c4ccccc34)[C@@](C(=O)OC)(c3cc4c(cc3OC)N(C)C3[C@]45CCN4CC=C[C@@](CC)([C@@H](OC(C)=O)[C@]3(O)C(=O)OC)[C@H]45)C2)C1", "note": "(stereo not given in full)", "Potency": "0.0501 µM (active)"}, {"smiles": "O=C1Cc2c([nH]c3ccc(Br)cc23)-c2ccccc2N1", "Potency": "6.31 µM (active)"}, {"smiles": "O=C(N[C@@H](Cc1ccccc1)C(=O)CCl)OCc1ccccc1", "Potency": "2.82 µM (active)"}, {"smiles": "CC(C)NCC(O)COc1ccc(CC(N)=O)cc1", "note": "(stereo not given)", "re-replication induction": "5.4% (inactive)"}, {"smiles": "CC(C)(C)NCC(O)COc1cccc2[nH]c(=O)[nH]c12", "note": "(stereo not given)", "re-replication induction": "-1.06% (inactive)"}]}]}
